# Vif-A3G inh: qHTS for Inhibitors of Vif-A3G Interactions: qHTS; HeLa A3G-eYFP + Vif (tagged APOBEC3G with the HIV-1 protein that degrades it), YFP fluorescence, overnight; DNA dC->dU-editing enzyme APOBEC-3G (Homo sapiens), Q9HC16; Potency, µM (doses to about 46.1 µM), without a hit: at the highest dose activity, negative = active, usual class: inhibitors; 410,000 tested, 0.076% active; further: potency means the concentration at half of the fitted maximal effect; on the % scale 0 is the no-effect control and ±100 the full control effect; nearly all actives have a fitted effect of over 60% in size
# Target sequence (Q9HC16 whole entry, looked up): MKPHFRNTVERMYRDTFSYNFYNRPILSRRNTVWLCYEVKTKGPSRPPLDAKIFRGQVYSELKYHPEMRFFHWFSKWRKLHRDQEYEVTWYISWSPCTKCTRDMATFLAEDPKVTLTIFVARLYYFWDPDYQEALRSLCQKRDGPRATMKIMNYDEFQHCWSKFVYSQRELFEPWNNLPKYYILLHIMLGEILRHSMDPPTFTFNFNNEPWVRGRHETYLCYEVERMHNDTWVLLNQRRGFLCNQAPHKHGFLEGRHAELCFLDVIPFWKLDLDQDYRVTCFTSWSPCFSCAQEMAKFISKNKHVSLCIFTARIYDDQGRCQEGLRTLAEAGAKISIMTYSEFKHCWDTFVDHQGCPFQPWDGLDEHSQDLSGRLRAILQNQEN
#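 HeLa cells stably expressing Vif and C-terminally eYFP-tagged A3G, seeded overnight at 37 deg C, then exposed to compound by pintool overnight at 37 deg C. Rise in yellow fluorescence (Ex 488/Em 500-530, Acumen) marks blocked Vif-driven A3G degradation.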
# Vif-APOBEC3F blk: qHTS for Inhibitors of Vif-A3F Interactions: qHTS | HeLa A3F-eYFP + Vif (tagged APOBEC3F with the HIV-1 protein that degrades it), YFP fluorescence increase | 390,000 tested, 0.2% active | Potency, µM (titrated, usually from 46.1 µM), for inactives: at the top dose activity, negative = active; further: potency means the concentration at half of the fitted maximal effect; % of control where 0% means no effect; nearly all actives have a fitted effect of over 65% in size
#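 HeLa cells stably expressing A3F-eYFP plus Vif, plated and incubated overnight at 37 deg C, then exposed to compounds overnight at 37 deg C. Blocked degradation read as raised yellow fluorescence (Ex 488/Em 500-530).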
# PINK1 modulator: A Quantitative High throughput Screen to Identify Chemical Modulators of PINK1 Expression; PINK1 immunofluorescence, high-content cytometry, 24 h; Potency, µM (series often up to 76.6 µM), inactives show at the top dose activation (PINK1 increase), usual class: activators; 410,000 tested, 0.2% active; active means well fitted activation curve with a large enough effect; inconclusive means small, poorly fitted or top-dose-only effect; cell line not stated here; further: potency means the concentration at half of the fitted maximal effect; % of control where 0% means no effect; nearly all actives have a fitted effect of over 65% in size
#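 Measures PINK1 amount and localization on or inside mitochondria by immunofluorescence. Stable cells get compounds at 5 concentrations for 24 hours before fixation and staining; CCCP controls included.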
# LDHA inh: qHTS assay for inhibitors of human lactate dehydrogenase. L-lactate dehydrogenase A chain (Homo sapiens), P00338. purified LDHA, NADH/diaphorase-resazurin fluorescence; stronger effect = lower value. AID 1347041, 2019. activity change, % (values are at about 110 or 230 µM). 480,000 tested, 0.15% active; in the data active means activity change below about -30%; inconclusive means mostly about -25% to -30%;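 further: plate controls were DMSO wells for no effect and wells without enzyme for full effect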
#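 Human LDH5 (2 nM) was incubated with 0.06 mM NADH and 0.2 mM pyruvate for 5 min at room temperature in Tris pH 7.4. Remaining NADH was coupled through diaphorase/resazurin, and resorufin fluorescence was read at 0 and 20 min.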
# IDH1 R132H inh: qHTS for Inhibitors of mutant isocitrate dehydrogenase 1 (IDH1): qHTS. Isocitrate dehydrogenase [NADP] cytoplasmic (Homo sapiens), O75874. IDH1-R132H enzyme, NADPH consumption, diaphorase/resazurin fluorescence. Potency, µM (series often up to 76.6 µM), without a hit: at the top dose activity change, negative = inhibition, most hits filed as inhibitors. 390,000 tested, 0.093% active. AID 602179, 2012; further: potency means the concentration at half of the fitted maximal effect; on the % scale 0 is the no-effect control and ±100 the full control effect; nearly all actives have a fitted effect of over 65% in size
#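 IDH1-R132H (0.5 ug/mL) preincubated 30 min with compound, then NADPH (0.016 mM) and alpha-KG (2 mM) added; 80 min at RT, pH 7.5. Remaining NADPH coupled via diaphorase/resazurin to fluorescence (540/590 nm); concentration-response curves normalized to no-enzyme control.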
# PTHR1 ag: qHTS for PTHR1 Agonists: Primary Screen; 410,000 tested, 0.075% active; HEK293 GP2 PTHR1 cells, GloSensor cAMP luminescence, 1 h; Potency, µM (titrated, usually from 115 µM), for the others: top-dose activation, hits mostly activators; AID 743266, 2014; Parathyroid hormone/parathyroid hormone-related peptide receptor (Homo sapiens), Q03431; further: potency means the concentration at half of the fitted maximal effect; nearly all actives have a fitted effect of over 55% in size
#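 HEK-293-derived GP2 cells expressing PTHR1 and a GloSensor cAMP reporter, 3,000/well, plated overnight, given luciferin plus IBMX (each 0.5 mM as added) for 1 h at 37 °C, then compound for 1 h at 37 °C. Luminescence was read after 15 min at room temperature.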
# Resorufin autofl: qHTS for Inhibitors of mutant isocitrate dehydrogenase 1 (IDH1): Cherrypicks Autofluorescence Interference; shares compounds with IDH1 R132H inh; Resorufin detection reagent fluorescence interference, cell-free; inhibition of signal, % at 51.2 µM; 750 tested, under 10 active;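 further: 0% = wells with normal resorufin and full inhibition = wells lacking resorufin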
# IDH1 WT: qHTS for Inhibitors of mutant isocitrate dehydrogenase 1 (IDH1): Cherrypicks in WT IDH1; shares compounds with IDH1 R132H inh; WT IDH1 enzyme, NADPH diaphorase/resazurin fluorescence; Potency, µM (highest dose often 115 µM), for inactives: at the highest dose activity change, negative = inhibition, usual class: inhibitors; AID 623995, 2012; 750 tested, 9% active;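 further: potency means the concentration at half of the fitted maximal effect; 0% = full WT IDH1 enzyme control and full inhibition = no enzyme wells; nearly all actives have a fitted effect of over 55% in size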
# mIDH1 confirm: qHTS for Inhibitors of mutant isocitrate dehydrogenase 1 (IDH1): Confirmation of Cherrypicks. shares compounds with IDH1 R132H inh. IDH1 R132H enzyme, NADPH diaphorase/resazurin fluorescence. Potency, µM (doses to about 76.6 µM), inactives show top-dose activity change, negative = inhibition, most hits filed as inhibitors. 750 tested, 83% active; further: potency means the concentration at half of the fitted maximal effect; nearly all actives have a fitted effect of over 50% in size
# Starred values were filed as active, the others as inactive; i = inactive; u = inconclusive; x = not tested or not shown; [ ] = dose if it differs, or a comment. Compounds with a hit are over-represented: about 0.59% of the library has one in this group of screens. Unless noted, the call rests on the fitted dose curve; in most records, active means well fitted curve in the direction sought with a large enough effect; inconclusive means small, poorly fitted or top-dose-only effect, or another doubt; inactive means no such curve, though single readings can be large; an effect the other way counts as inactive or inconclusive.
SMILES,Vif-A3G inh,Vif-APOBEC3F blk,PINK1 modulator,LDHA inh,IDH1 R132H inh,PTHR1 ag,Resorufin autofl,IDH1 WT,mIDH1 confirm
CCOC(=O)N1CCc2c(sc(NCc3ccc(OCC)cc3)c2C(=O)Nc2ccc(OC)cc2OC)C1,x,x,0.1%,7.2,x,i,x,x,x
Cc1ccc(C(NC(=O)C(C)C)c2cc([N+](=O)[O-])c3cccnc3c2O)cc1 (stereo not drawn),u,-5.2%,0.5%,17.1,u,-10.5%,6.9,u,28.2µM*
Cc1[nH]c2ccccc2c1C(C(=O)O)N1CCN(c2nsc3ccccc23)CC1 (stereo not drawn),x,x,x,-17.8,x,x,x,x,x
S=C(Nc1cccc2ccccc12)NC1CCCCC1,0.2%,u,5.7%,1.4,u,i,-1.2,u,4.9%
CN(C)c1ccc(/C=C/c2cccc[n+]2[O-])cc1,-5.0%,u,-0.7%,-2.7,9.7%,-18.3%,x,x,x
O=C(CCl)c1ccc2c(c1)CCN2C(=O)C1CCCCC1,-22.1%,-9.0%,0.0%,1.0,u,-33.5%,0.2,8.2%,39.8µM*
CCOc1ccc2nc(NC(=O)c3nc(SC)ncc3Cl)sc2c1,1.6%,-3.7%,6.3%,-1.2,-11.2%,-17.6%,x,x,x
COC(=O)c1c(NC(=O)COC(=O)c2ccc(O)cc2)sc2c1CCCCC2,-4.4%,-24.4%,5.2%,-3.4,u,-21.8%,6.5,5.4%,-27.4%
Cc1cc(C)cc(OCCSc2nc(-c3ccc(C(C)(C)C)cc3)nc3cc(=O)[nH]n23)c1,-9.0%,0.2%,6.0%,1.4,u,-72.5%,-4.7,u,25.1µM*
Cc1ccc2nc3c(nc2c1C)C(O)=C3O,0.3%,-7.3%,1.9%,-0.3,u,i,-5.8,62.8%,44.7µM*
Cc1noc(C)c1CSc1nc2[nH]ncc2c(=O)n1-c1ccccc1,-30.9%,-16.4%,8.3%,-2.9,10.5%,28.8%,x,x,x
COc1ccccc1OCC(=O)Nc1cccc2cccnc12,x,x,x,-0.5,x,x,x,x,x
CC[C@]12c3[nH]c4cc(-c5ccco5)ccc4c3CCN1C(=O)[C@@H](CC(=O)NC/C=C(\C)CCC=C(C)C)C[C@@H]2C(=O)N1CCN(C(=O)C2CC2)CC1,-10.0%,6.8%,2.2%,2.2,35.5µM*,5.5%,-0.6,-2.1%,-12.8%
CCc1ccc2c(c1)C(NC(C)=O)C(=O)N2CCN1CCOCC1 (stereo not drawn),0.1%,-2.6%,-0.8%,1.0,46.5µM*,i,-1.1,u,25.1µM*

# Screening results from PubChem BioAssay.
